Screens: PubChem, National Center for Advancing Translational Sciences (NCATS)
Shown are actives, neighbours in structure and some others; about 3.1% of the full set was active somewhere.
BRCA1 expr up: increases BRCA1 expression | MCF7-BRCA1-FFLuc reporter, luminescence, 48 h; response scale: scaled: vehicle 0%, 10 µM genistein 100% | Potency, µM (highest dose often 46.1 µM), inactives show at the highest dose activation, actives largely listed as activators | actives 1.1% (n = 380,000); further: potency means the concentration at half of the fitted maximal effect; nearly all actives have a fitted effect of over 80% in size
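Quantitative HTS in MCF7 cells stably reporting BRCA1 expression via firefly luciferase. Compound treatment lasts 48 h at 37 °C in phenol-red free MEM. Activation is expressed relative to genistein at 10 microM and DMSO.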
ELG1 DNA repair: inhibitors of ELG1-dependent DNA repair in HEK293T cells | HEK293T ELG1-luciferase reporter, luminescence, 16 h; DNA damage induced by 5-fluorouridine | Potency, µM (doses to about 46.1 µM), for the others: at the highest dose activity change, negative = inhibition, usual class: inhibitors | actives 2.3% (n = 330,000); further: potency means the concentration at half of the fitted maximal effect; on the % scale 0 is the no-effect control and ±100 the full control effect; nearly all actives have a fitted effect of over 55% in size
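HEK293T cells expressing luciferase-tagged ELG1 (2,000/well) received 5-Fluorouridine plus compound or DMSO for 16 hr at 37 °C. Luciferase was read by ONE-Glo luminescence after 30 min at room temperature.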
IL-2 act: activates IL-2 in a cell-based reporter assay; AID 652025; actives 0.065% (n = 360,000); IL-2 activation reporter assay, cell-based qHTS; stimulated with anti-CD3/CD4/CD28 beads; in transgenic mouse T cells; activation, % (series mostly up to about 46 µM); in the data active means activation above about 50%; inconclusive means mostly about 30% to 49%; further: 0% is about no effect
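Readout is EGFP and DsRed signal by fluorescent plate cytometry after 18 h at 37 degrees C. Transgenic mouse T cells (750/well) received compound for 60 min before bead stimulation (anti-CD3, anti-CD4, anti-CD28); memory T cells served as non-tolerant control.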
Nrf2 activator: Nrf2 pathway activation; AREc32 ARE-luciferase reporter (MCF7-derived line), luminescence, 24 h; Potency, µM (titrated, usually from 46.1 µM), for inactives: at the top dose activation, actives largely listed as activators; actives 0.31% (n = 410,000); AID 624171; further: potency means the concentration at half of the fitted maximal effect; % of control where 0% means no effect; nearly all actives have a fitted effect of over 65% in size
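Nrf2 activation is followed as ARE-luciferase induction in the AREc32 line after one day of compound treatment; luminescence is read with Steady-Glo.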
Starred values were filed as active, the others as inactive; ? = inconclusive; · = not tested or not shown; [ ] = another dose, or the depositor's remark. Unless noted, the call rests on the fitted dose curve; in most records, active means well fitted curve in the direction sought with a large enough effect; inconclusive means small, poorly fitted or top-dose-only effect, or another doubt; inactive means no such curve, though single readings can be large; an effect the other way counts as inactive or inconclusive.

SMILES	BRCA1 expr up	ELG1 DNA repair	IL-2 act	Nrf2 activator
O=C(CN1CCN(c2ccc(O)cc2)CC1)Nc1cc(S(=O)(=O)N2CCCCC2)ccc1Cl	-13%	16µM*	-4	1%
CCOC(=O)N1CCN(CC(=O)Nc2c(C(=O)OC)[nH]c3ccccc23)CC1	-8%	?	1	0%
Cn1nc(C2CC2)cc1NC(=O)C1(C)CCN1C(=O)Cc1ccc(-c2ccccc2)cc1 (configuration not stated)	-54%	·	2	0%
O=C(NC1=NCCS1)c1ccc(Cl)cc1	7.9µM*	?	-3	6%
COc1cc(C(=O)Nc2ccc3c(c2)OCCO3)ccc1OC(C)C	?	?	0	1%
OC[C@@H]1CN(CCN2CCOCC2)C[C@H](n2cnc3c(NC4CCCC4)ncnc32)O1	-15%	·	0	0%[9.22 µM]
O=C(CN1CCCCC1)Nc1nnc(-c2ccccc2)s1	7%	?	-4	?
C#CCCc1cscc1/C=[N+](\[O-])c1ccc(C(=O)OCC)cc1	6.3µM*	?	2	3%
O=C(NCCCc1ccccc1)c1ccc(F)cc1	7.1µM*	?	1	2%
O=C(CCCCn1c(=O)c2ccccc2n(CC(=O)Nc2cccc(F)c2)c1=O)NCCc1ccccc1	-16%	·	·	0%
C=CCn1c(SCC(C)=O)nnc1-c1cc(-c2ccccc2)sc1N	-28%	26µM*	0	4%
O=[N+]([O-])c1ccc(N/N=C/c2ccccc2)c(F)c1	8.9µM*	?	0	6%
CCCN(c1ccccc1F)S(=O)(=O)c1cc(-c2cc(C)no2)ccc1C	·	·	·	0%
Cc1cc(C)cc(N/C(N)=N/c2nc(C)cc(C)n2)c1	-70%	15µM*	-4	-1%
Cc1ccc(/C(=N\O)c2oc3c(C)c4oc(=O)cc(C)c4cc3c2C)cc1	-84%	21µM*	-4	0%
Cn1c(=O)c2cc(C(=O)N3CCN(c4ccc(Cl)cc4)CC3)sc2c2ccccc21	·	·	·	0%
O=C(NCC(=O)N1CCN(c2ncccn2)CC1)c1ccccc1F	7.9µM*	?	0	0%
Cc1nc(-c2cc(-c3ccc(Cl)cc3)no2)cs1	?	?	-2	-2%
CCCCOC(=O)c1ccc(NC(=O)CSc2nc3c(c(=O)[nH]2)CCC3)cc1	·	·	·	0%
CCOC(=O)Cc1csc(NC(=O)C(NC(=O)C2CCC(C)CC2)C(C)C)n1 (configuration not stated)	-25%	8.2µM*	0	3%
Oc1ccc2ccccc2c1/C=N/Nc1ccccc1	-70%	?	-4	8%
Cn1c(Nc2ccc(F)cc2)nc2ccccc21	32%	16%	-2	9%
COCCn1c(=O)[nH]c2cc(C(=O)N3CCN(c4ccc(Cl)cc4)CC3)ccc2c1=O	-49%	18µM*	-1	0%
COc1ccc(C(=O)N2CCCCC2CCN2CCOCC2)cc1 (configuration not stated)	·	·	·	0%
COc1ccc(NC(=O)c2c(C)oc3ccc(O)c(CN4CCN(Cc5ccccc5)CC4)c23)cc1Cl	·	·	·	10%
SMILES	BRCA1 expr up	ELG1 DNA repair	IL-2 act	Nrf2 activator
CCN(CC)S(=O)(=O)c1ccc(C(=O)Nc2nnc(-c3ccco3)o2)cc1	-16%	21µM*	-1	0%
CCOC(=O)N/N=C/c1c(C)nn(-c2cccc(C(F)(F)F)c2)c1Cl	-41%	18µM*	1	3%
Cc1nn(C(C)(C)C)c(OC(=O)c2c(F)cccc2F)c1Sc1ccccc1	·	·	·	0%
COC(=O)c1cc(NC(=O)Cc2ccc(OC)c(OC)c2)cc(C(=O)OC)c1	26%	?	0	0%
Cc1nc2cc(-c3ccccc3)nn2c(C)c1CCC(=O)NCc1cccc(Cl)c1	-9%	·	·	-2%
Cn1ccnc1C(=O)c1cc(SCC(=O)NC2CC2)nc2ccccc12	-21%	?	0	2%
CCCc1cc(C(=O)N2CCCC(C(=O)c3ccc(Cl)cc3)C2)n(C)n1 (configuration not stated)	0%	-3%	-1	0%
COc1ccc(CNC(=O)C2CCN(c3nccs3)CC2)cc1	-16%	1%	0	-1%
COc1ccc(NC(=O)c2c(-c3ccccc3Cl)noc2C)c(OC)c1	-28%	18µM*	-3	-1%
CCOC(=O)N1CC=C2C(C#N)=C(N)C(C#N)(C#N)[C@H](c3ccc(OC(C)C)c(OCC)c3)[C@H]2C1	-27%	13µM*	0	26%
